Test results: the supplement of paper PMC3414501;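 active = score above 5; some higher scores were not called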
Structures can show the parent of a compound that is named as a salt.

System: S. cerevisiae SK1 pCDA2-eGFP (USY613), sporulating
Assay: CDA2-GFP sporulation assay sensitivity score (z-score vs DMSO controls); higher = stronger inhibition of sporulation, active = hit call of the paper

CDA2-GFP sporulation assay sensitivity score, inactive:
O=C(O)c1cc(/N=N/c2ccc(S(=O)(=O)Nc3ccccn3)cc2)ccc1O [Sulfasalazine] (stock concentration (mM, diluted 1:100): 10) 2.13
CCn1cc(C(=O)O)c(=O)c2cc(F)c(N3CCN(C)CC3)cc21 [Pefloxacin mesylate] (stock concentration (mM, diluted 1:100): 7.9) -0.85
CC(=O)CCCCn1c(=O)c2c(ncn2C)n(C)c1=O [Pentoxifylline] (stock concentration (mM, diluted 1:100): 10) 0.09
Cc1ncc([N+](=O)[O-])n1CC(C)O (stereo not drawn) [Secnidazole] (stock concentration (mM, diluted 1:100): 10) 0.94
CN1C(C(=O)Nc2ccccn2)=C(O)c2ccccc2S1(=O)=O [Piroxicam] (stock concentration (mM, diluted 1:100): 10) -3.86
C[C@@H](c1ncncc1F)[C@](O)(Cn1cncn1)c1ccc(F)cc1F [Voriconazole] (stock concentration (mM, diluted 1:100): 9.9) -0.46
O=C1CN2Cc3c(ccc(Cl)c3Cl)N=C2N1 [Anagrelide hydrochloride] (stock concentration (mM, diluted 1:100): 8.8) 3.77
C[C@H]1[C@H](OC(=O)CCC(=O)O)O[C@@H]2O[C@@]3(C)CC[C@H]4[C@H](C)CC[C@@H]1[C@@]24OO3 [Artesunate] (stock concentration (mM, diluted 1:100): 10) 0.74
